Screening data (PubChem)
MBNL1 CUG block: MBNL1-poly(CUG) RNA binding inhibition; 280,000 compounds, 0.036% hits; TR-FRET MBNL1-His/biotin-(CUG)12 binding, 665/545 ratio; Potency, µM (top dose mostly 57.5 µM), inactives show at the highest dose activity change, negative = inhibition, most hits filed as inhibitors; Q9NR56; AID 2675; active = well fitted inhibition curve with a large enough effect in the signal ratio, with a control signal flat, not every such curve was filed as active; inconclusive = small, poorly fitted or top-dose-only effect, or effect the other way, or a change in a side signal; inactive = no such curve, though single readings can be large or run the other way; the % refers to the signal ratio; also: potency is read from the fitted curve at half-maximal effect; % is scaled to controls: 0 for no effect and ±100 for the full control effect
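Inhibition of protein-RNA binding appears as loss of TR-FRET between terbium anti-His antibody on MBNL1-His and streptavidin-XL665 on biotin-(CUG)12. Activity is normalized to buffer-only and uninhibited-complex controls.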
CtBP-E1A inh: inhibitors of CtBP/E1A interaction | AlphaScreen GST-E1A/His-CtBP binding, 1536-well; hits give low values | activity change, % (no concentration beside the values) | 340,000 compounds, 0.49% hits; in the data active = activity change below about -65%; inconclusive = mostly about -30% to -63%; also: % is scaled to controls: 0 for no effect and ±100 for the full control effect
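GST-E1A and His-tagged CtBP (125 nM each as 5X stock) were preincubated with pin-transferred compound for 2 h at 37 °C in the dark, then glutathione donor and nickel acceptor beads were added for 1 h before AlphaScreen reading.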
CBFb-RUNX1 inh: blocks binding between human CBF-beta and RUNX1; AlphaScreen CBFb-His/RUNX1-biotin binding, biochemical; Potency, µM (highest dose often 59.8 µM), without a hit: at the top dose activity, negative = inhibition, usual class: inhibitors; 230,000 tested, under 10 active; Q01196+Q13951; also: % of control where 0% means no effect
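His-tagged CBF-beta and biotinylated RUNX1 (30 nM each) were premixed 20 min at room temperature, exposed to compound for 15 min, then given nickel-chelate and streptavidin AlphaScreen beads (50 ng each). After 90 min, AlphaScreen signal was read.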
RORgamma inh: ROR gamma (mouse) transcription inhibition; AID 2551; P51450; Drosophila S2 Gal4-RORgamma UAS-luciferase reporter, 20 h; Potency, µM (highest dose often 53.6 µM), for inactives: top-dose activity change, negative = inhibition, usual class: inhibitors; 310,000 compounds, 5.4% hits; also: potency is read from the fitted curve at half-maximal effect; % is scaled to controls: 0 for no effect and ±100 for the full control effect; nearly all actives have a fitted effect of over 60% in size
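Read-out: Photinus luciferase luminescence; inhibitors lower reporter signal. Insect Schneider cells with Gal4-ROR gamma fusion under metallothionein promoter, UAS reporter; 700 uM final copper sulfate induction, 20 hr, ambient temperature.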
Six1-Eya2 inh: blocks human Six1 binding to Eya2; Q15475+O00167; AlphaScreen GST-Six1/His-Eya2 binding, biochemical; hits give low values; activity change, % (test concentration not listed); 360,000 compounds, 0.56% hits; in the data active = activity change below about -65%; inconclusive = mostly about -30% to -63%; also: % is scaled to controls: 0 for no effect and ±100 for the full control effect
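Homogeneous AlphaScreen proximity assay pairing GST-Six1 with His-tagged Eya2 (added as 5X mix: 250 nM and 500 nM) in 50 mM Tris pH 8.0, 300 mM NaCl, 1 mM TCEP. Glutathione donor and nickel acceptor beads; 1 h, 37 °C, dark.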
VP16 counter: Gal4-VP16 reporter inhibition counter-screen; Drosophila S2 Gal4-VP16 UAS-luciferase, luminescence, 20 h; Potency, µM (doses to about 53.6 µM), inactives show top-dose activity, negative = inhibition, hits mostly inhibitors; 310,000 compounds, 3.5% hits; AID 2546;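 also: Gal4-VP16 expression switched on by copper sulfate through the metallothionein promoter; potency is read from the fitted curve at half-maximal effect; % is scaled to controls: 0 for no effect and ±100 for the full control effect; nearly all actives have a fitted effect of over 50% in size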
Starred values were filed as active, the others as inactive; ? = inconclusive; nt = not tested or not shown; [ ] = another dose, or the depositor's remark. This is a sample that favours compounds with a hit; in the whole collection about 5.5% have one here. Unless noted, calls follow the shape of the dose curve; as a rule, active = well fitted curve in the direction sought with a large enough effect; inconclusive = small, poorly fitted or top-dose-only effect, or another doubt; inactive = no such curve, though single readings can be large; an effect the other way counts as inactive or inconclusive.

SMILES	MBNL1 CUG block	CtBP-E1A inh	CBFb-RUNX1 inh	RORgamma inh	Six1-Eya2 inh	VP16 counter
O=C(Nc1nnc([C@@H]2C[C@H](O)[C@@H](CO)O2)s1)Nc1ccc(F)cc1F	nt	0	nt	nt	2	nt
Oc1[nH]c2ccccc2c1N=NC(=S)N1CCOCC1	nt	-66*	nt	0.1µM*	-92*	2.8µM*
NC(=O)NC(CC(=O)NCCc1ccccn1)c1ccccc1Cl (stereo unspecified)	-6%	5	nt	3%	-1	-1%
Nc1ccccc1S(=O)(=O)Nc1cccc2cccnc12	nt	nt	14%	1.6µM*	nt	2.2µM*
O=C(COCC(=O)Nc1cccc(C(F)(F)F)c1)Nc1cccc(C(F)(F)F)c1	-13%	0	2%	22µM*	0	?
CN(Cc1c(C(=O)N/N=C/c2cccs2)nnn1-c1nonc1N)c1ccccc1	?	-9	nt	5.6µM*	-4	?
Cc1cc(C)c2c(=O)n(CC(=O)NCCCN3CCN(c4ccccc4F)CC3)sc2n1	-9%	-2	-5%	3.5µM*	1	5µM*
COc1ccc(S(=O)(=O)N2CC=C(c3ccccc3)CC2)cc1OC	nt	-5	nt	nt	-4	nt
CC(OC(=O)/C=C/c1ccc2ccccc2n1)C(=O)N(C)c1ccccc1 (stereo unspecified)	nt	-12	nt	nt	0	nt
CC(C)CN1CC[C@@]2(CCCN(S(=O)(=O)c3ccccc3)C2)C1	nt	nt	nt	-12%	nt	-16%
COc1cccc(CC2CC(=O)N(c3ccc4c(C)cc(=O)oc4c3)C2=O)c1 (stereo unspecified)	-4%	7	?	40%	-3	8%
COc1cccc(Nc2nc(C(N)CO)cs2)n1 (stereo unspecified)	nt	-76*	nt	nt	?	nt
COc1cccc(CC2(CO)CCCN(Cc3ccc(CO)o3)C2)c1 (stereo unspecified)	-2%	5	11%	8%	1	1%
COc1ccccc1NC(=S)N/N=C/c1cccc(C)c1	-6%	-18	-4%	0.89µM*	-9	1.3µM*
O=C(O)CNc1nc(NCc2ccc(Cl)cc2)ccc1[N+](=O)[O-]	nt	-5	nt	nt	-3	nt
CCNC(=S)N/N=C/c1ccc(OCCOc2ccccc2C)cc1	-5%	-10	9%	4.5µM*	-6	10µM*
Cc1cc(C(=O)N/N=C/c2cc(Br)cc(Br)c2OC(=O)c2cccc(F)c2)n[nH]1	3%	-28	-7%	3.5µM*	-24	-27%
CCc1ccccc1NC(=O)CN1CCN(C(=O)CN2C(=O)NC3(CCCC3)C2=O)CC1	nt	nt	nt	nt	5	nt
C(=N\NC1=Nc2cccc3cccc1c23)/c1ccccc1	1%	-28	3%	2.2µM*	-30	?
O=C(COC(=O)/C=C/c1ccc(Cl)cc1)NC1CCCCCC1	nt	10	nt	nt	-2	nt
Cc1nn(Cc2ccc(C(=O)NC(C)(C)C)o2)c(C)c1Br	-8%	6	2%	?	-2	10µM*
COc1ccc(-c2oc3ccc(C)cc3c(=O)c2O)cc1OC	nt	nt	6%[21.7 µM]	5µM*	nt	?
O=C(CN1C(=O)NC2(CCOc3ccccc32)C1=O)Nc1ccc(Br)cc1F (stereo unspecified)	nt	nt	nt	nt	-7	nt
Cc1cccc(CNC(=O)C2CCCN(c3nn4c(=O)cc(C)nc4s3)C2)c1 (stereo unspecified)	1%	-3	nt	-38%	-2	6%
COc1ccc(OC)c(NC(=O)c2c(NC(=O)CNCc3ccco3)sc3c2CCC3)c1	8%	9	-2%	?	2	2.2µM*
SMILES	MBNL1 CUG block	CtBP-E1A inh	CBFb-RUNX1 inh	RORgamma inh	Six1-Eya2 inh	VP16 counter
CCOC(=O)C1=C(CSc2nc(C)ccc2C#N)OC(N)=C(C#N)C1c1cccc(OC)c1OC (stereo unspecified)	24%	?	-10%	20µM*	-23	?
COc1ccc(/C=C/C(=O)Nc2ccccc2C(F)(F)F)cc1OC	8%	0	0%	1%	0	-5%
Cc1ccc(S(=O)(=O)Nc2ccc(NS(=O)(=O)c3ccc(C)cc3)c3ncccc23)cc1	nt	nt	-1%	5µM*	nt	5.6µM*
Cc1ccc(NC(=S)c2nc3ccccc3[nH]2)cc1	?	-72*	?	3.2µM*	-81*	7.9µM*
CSCC[C@H](C=O)NC(=O)[C@H](CC(C)C)NC(=O)[C@H](CC(C)C)NC(C)=O	nt	nt	0%[21.7 µM]	11µM*	nt	-2%
C[C@H](c1ccccc1)N1C(=O)[C@H]2[C@@H]3[C@H](O)[C@H](O)CC(=O)[C@H]3CC[C@H]2C1=O	nt	nt	4%[13.1 µM]	-1%[10 µM]	nt	-3%[10 µM]
Cc1cc(Cl)n2nc(C)c(-c3ccc(Cl)cc3)c2n1	0%	1	7%	?	1	-20%
Fc1ccc(NC(=S)NN2CCOCC2)cc1Cl	6%	2	-3%	2.8µM*	3	?
O=C1CC(SCc2nc3ccccc3[nH]2)C(=O)N1c1cccc(Cl)c1 (stereo unspecified)	4%	-18	-8%	10µM*	-8	13µM*
Brc1ccc(-c2ccc(/C=N/Nc3nncc(-c4ccccc4)n3)o2)cc1	1%	-9	0%	0.89µM*	0	1.3µM*
O=C(CN1CCN(c2ccccc2F)CC1)c1c[nH]c2ccc(F)cc12	-2%	-11	1%	22%	-3	-16%
COc1ccc(C(=O)CC(=O)c2ccc(OC)cc2)cc1	5%	22	nt	13µM*	-8	18µM*
CCCCCCN1CCN(C2CN(Cc3cn(Cc4ccccc4)nn3)S(=O)(=O)C2)CC1 (stereo unspecified)	nt	-8	nt	nt	9	nt
CCOC(=O)N1CC(C)N(CC(O)CN2CCOCC2)CC1C (stereo unspecified)	nt	0	nt	nt	4	nt
CCN(Cc1ccncc1)S(=O)(=O)c1ccc(C(C)=O)cc1	6%	1	-12%	31%	0	7.9µM*
COc1ccccc1C(=O)NNC(=S)NC(=O)c1sc2ccccc2c1Cl	nt	0	-11%	13µM*	11	13µM*
CC(/C=C/c1cccc([N+](=O)[O-])c1)=N\NC(=O)c1ccncc1	?	-23	-13%	5µM*	-2	10µM*
c1ccc2sc(NN=C3CCCCCC3)nc2c1	1%	0	-21%	4µM*	-1	?
CN(CC(=O)Nc1c(Cl)cccc1Cl)C(=O)CNC(=O)c1ccco1	nt	0	nt	nt	5	nt
